In the library only some 3.2% were active in any assay of this set; here they are far more common.
TROY signal inh – blocks TROY-dependent signaling in reporter cells; Q293 LMP1-TROYcd NF-kB luciferase reporter, 4 h; inhibition, % at 10 µM; 0.98% of 360,000 active;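 active = compounds whose plate-normalised and pattern-corrected inhibition of the luciferase reporter signal at the single screening dose is 50% or more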
TWEAK Fn14 block – TWEAK-Fn14 signaling inhibition; TWEAK-stimulated Fn14 reporter cells, luciferase luminescence, 8 h; inhibition, % at 10 µM; 2% of 360,000 active; AID 1159606; in the data active = inhibition above about 50%
PAX8 inh HTS – PAX8 transcriptional activity inhibition; inhibition, % at 12.6 µM; 1.2% of 360,000 active; RMG-I TPO-luciferase reporter, SteadyGlo, 24 h; AID 652154;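 active = mean replicate inhibition at least 60% with every replicate also reaching 60%; inconclusive = only one of the two criteria is met; inactive = mean below 60% and not all replicates reaching 60%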;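 also: luciferase light reporting Pax8 driven TPO promoter activity; plate controls were median of neutral control wells for no effect and mitoxantrone controls for full effect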
LGR2 antag – Drosophila LGR2 receptor signaling inhibition; HEK293 LGR2, CRE-luciferase, bursicon-stimulated, 4 h; inhibition, % at 9.99 µM; 0.35% of 380,000 active;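 active = drop in luminescence signal, shown as inhibition above about 50% in the replicate tests, limit read from the data, passing the limit was not always enough; inconclusive = probably only some replicates passing the limit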;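 also: agonist challenge used bursicon conditioned medium at about half maximal strength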
LMP1 NFkB inh – Epstein-Barr LMP1 NF-kappaB reporter inhibition | LMP1-induced NF-kappaB luciferase reporter cells, luminescence | inhibition, % at 12.5 µM | 0.69% of 350,000 active | AID 504558; in the data active = inhibition above about 41%; inconclusive = no clear call, values can overlap the other calls;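 also: 0% = neutral control wells and 100% = reference inhibitor control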
EWS-Fli inh – inhibitors of EWS/Fli oncoprotein transcriptional activity. 0.67% of 350,000 active. A673 NR0B1-luciferase reporter, viability-normalised. inhibition, % at 12.6 µM;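 active = mean inhibition of at least 50% after viability correction, with every replicate also passing that limit; inconclusive = mean reaches 50% but only one of two replicates passes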;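 also: firefly luciferase signal divided by Alamar Blue viability fluorescence both relative to DMSO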
Starred values were filed as active, the others as inactive.

Results for Cc1ccc(S(=O)(=O)Nc2ccc(O)c3ccccc23)c(C)c1 ?
TROY signal inh: 40; TWEAK Fn14 block: 35; PAX8 inh HTS: 20; LGR2 antag: 18; LMP1 NFkB inh: -6; EWS-Fli inh: -4

How did O=C(C[C@@H]1C=C[C@H](NC(=O)Nc2ccc(C(F)(F)F)cc2)[C@H](CO)O1)NCCN1CCCC1 do in these assays?
PAX8 inh HTS: 75*; LGR2 antag: -33; EWS-Fli inh: -10

Results for O=C(c1ccccc1)c1cnc(-c2ccc(Cl)cc2)s1 ?
TROY signal inh: 15; TWEAK Fn14 block: 62*; PAX8 inh HTS: -214; LMP1 NFkB inh: -34

How did C[C@H](CO)N1C[C@H](C)[C@@H](CN(C)C(=O)Cc2ccccc2)OCc2ccccc2-c2c(n(C)c3ccccc23)C1=O do in these assays?
PAX8 inh HTS: 66*; LGR2 antag: 42; EWS-Fli inh: 9

What do the screens show for `C[C@H]1CN([C@@H](C)CO)S(=O)(=O)c2ccc(-c3ccc(F)cc3)cc2O[C@H]1CN(C)Cc1cccc(F)c1`?
LGR2 antag: 16; EWS-Fli inh: -13

What do the screens show for `CSc1nc(Cl)c(C#N)c(-c2ccc(C)cc2)n1`?
TROY signal inh: -6; TWEAK Fn14 block: 2; LGR2 antag: 7; LMP1 NFkB inh: -1; EWS-Fli inh: 0

How did CC(C)C(=O)Nc1nnc(CSCc2ccccc2F)s1 do in these assays?
TROY signal inh: -15; TWEAK Fn14 block: -17; PAX8 inh HTS: -7; LMP1 NFkB inh: -4

What do the screens show for `CCCN1[C@@H]2c3ccc(-c4ccc(C(=O)N(C)C)cc4)c(=O)n3C[C@@H]2[C@@H](CO)[C@@H]1C(=O)NCCOC`?
LGR2 antag: 17; EWS-Fli inh: -2

What do the screens show for `Cc1nc(NC(=O)c2cc3ccccc3o2)ccc1Br`?
TROY signal inh: -48; TWEAK Fn14 block: -12; PAX8 inh HTS: -61; LGR2 antag: -92; LMP1 NFkB inh: -20

How did COc1cc(/C=N/NC(=Nc2ccc(C)cc2)c2nc3ccccc3s2)ccc1O do in these assays?
TROY signal inh: 88*; TWEAK Fn14 block: 107*; LMP1 NFkB inh: 18

How did COC(=O)c1ccc(C(=O)OC)c(NC(=O)CN(c2ccc3c(c2)OCO3)S(C)(=O)=O)c1 do in these assays?
TROY signal inh: 57*; TWEAK Fn14 block: 23; LGR2 antag: -9; LMP1 NFkB inh: 2; EWS-Fli inh: 9

What do the screens show for `COc1ccc(NC(=O)Nc2ccc3c(c2)[C@@H]2C[C@@H](CC(=O)NCC4CC4)O[C@H](CO)[C@@H]2O3)cc1`?
PAX8 inh HTS: -17; LGR2 antag: 6; EWS-Fli inh: -7

What do the screens show for `COc1ccc(C(=O)NNC(=O)Cc2nc3ccccc3n2C)cc1`?
TROY signal inh: -10; TWEAK Fn14 block: 2; PAX8 inh HTS: 68*; LGR2 antag: 0; LMP1 NFkB inh: -4; EWS-Fli inh: 7

What do the screens show for `C/C=C/c1ccc([C@H]2[C@@H](CNC(C)=O)N(Cc3ccccn3)[C@H]2CO)cc1`?
PAX8 inh HTS: 25; LGR2 antag: 8; EWS-Fli inh: 2

Results for Cc1c(O)ccc2c(CN3CCN(Cc4ccccc4)CC3)cc(=O)oc12 ?
TROY signal inh: -19; TWEAK Fn14 block: -37; PAX8 inh HTS: 0; LGR2 antag: 14; LMP1 NFkB inh: 1; EWS-Fli inh: -9

Results for COc1ccc(S(=O)(=O)Nc2ccc3c(c2)C(=O)N([C@H](C)CO)C[C@H](C)[C@@H](CN(C)C(=O)Nc2ccccc2)OCCCC[C@H](C)O3)cc1 ?
PAX8 inh HTS: -12; LGR2 antag: 0; EWS-Fli inh: 1

How did C[C@H](CO)N1C[C@H](C)[C@H](CN(C)C(=O)c2cnccn2)Oc2ncc(-c3cccc(C#N)c3)cc2C1=O do in these assays?
PAX8 inh HTS: -11; LGR2 antag: -30; EWS-Fli inh: -9

Results for CCC(=O)Nc1ccc2c(c1)C(=O)N(C)[C@H]1CC[C@@H](CC(=O)O)O[C@@H]1CO2 ?
PAX8 inh HTS: -3; LGR2 antag: 4; EWS-Fli inh: -1

What do the screens show for `Cc1ccc(NC(=O)COc2ccc(N(C)C(=O)C(C)(C)C)cc2)cc1S(=O)(=O)N1CCCCC1`?
TROY signal inh: 39; TWEAK Fn14 block: 69*; PAX8 inh HTS: 29; LGR2 antag: 18; LMP1 NFkB inh: 15; EWS-Fli inh: 17

What do the screens show for `Cc1ccc(S(=O)(=O)N(C)C[C@@H]2OCCCC[C@@H](C)Oc3ccc(NC(=O)Nc4cccc5ccccc45)cc3C(=O)N([C@@H](C)CO)C[C@H]2C)cc1`?
PAX8 inh HTS: 5; LGR2 antag: 0; EWS-Fli inh: -4

How did CCN1C/C(=C\c2cccc([N+](=O)[O-])c2)C(=O)/C(=C/c2cccc([N+](=O)[O-])c2)C1 do in these assays?
TROY signal inh: 2; TWEAK Fn14 block: 93*; PAX8 inh HTS: 55; LGR2 antag: 24; LMP1 NFkB inh: 91*; EWS-Fli inh: 82*

Results for C[C@H]1CN([C@@H](C)CO)C(=O)c2c(c3ccccc3n2C)-c2ccccc2CO[C@@H]1CN(C)S(=O)(=O)c1cccc(F)c1 ?
PAX8 inh HTS: 102*; LGR2 antag: 26; EWS-Fli inh: 15

Results for Cc1ccc(-c2nc3cc(N)ccc3o2)cc1Br ?
TROY signal inh: 0; TWEAK Fn14 block: 25; PAX8 inh HTS: -72; LGR2 antag: -44; LMP1 NFkB inh: -31; EWS-Fli inh: -15

What do the screens show for `CN(C)c1ccc(/C=C/c2ccc3ccccc3[n+]2C)cc1`?
TROY signal inh: 63*; TWEAK Fn14 block: 64*; PAX8 inh HTS: -4; LGR2 antag: 12; LMP1 NFkB inh: 22

How did COc1ccc2c3c([nH]c2c1)[C@@H](CO)N(Cc1ccc(F)cc1)CC31CCN(C)CC1 do in these assays?
PAX8 inh HTS: 17; LGR2 antag: -1; EWS-Fli inh: 9

Results for O=C(COc1ccccc1)Nc1cccc(-c2nc3cc4ccccc4cc3[nH]2)c1 ?
TROY signal inh: 7; TWEAK Fn14 block: 77*; LMP1 NFkB inh: -52

Results for C[C@H]1CN([C@@H](C)CO)C(=O)Cc2cc(NS(=O)(=O)c3ccc(F)cc3)ccc2O[C@H]1CN(C)C(=O)Nc1ccc(F)cc1 ?
LGR2 antag: -5; EWS-Fli inh: -4

How did COc1ccc(-n2c(N)c(C(=O)NCc3ccco3)c3nc4ccccc4nc32)cc1OC do in these assays?
TROY signal inh: 3; TWEAK Fn14 block: 42; PAX8 inh HTS: 2; LGR2 antag: 16; LMP1 NFkB inh: 6

How did CCOc1ccc(-c2nnc(-c3ccccc3)n2-c2ccccc2)cc1 do in these assays?
TROY signal inh: -59; TWEAK Fn14 block: 10; PAX8 inh HTS: -39; LMP1 NFkB inh: -7

What do the screens show for `C[C@H]1CN([C@@H](C)CO)C(=O)c2cc(NC(=O)Cn3cnnn3)ccc2O[C@@H]1CN(C)S(C)(=O)=O`?
LGR2 antag: 1; EWS-Fli inh: -3

How did COc1ccc(CNS(=O)(=O)c2cc(Cl)ccc2N2CC[C@@H](O)C2)cc1 do in these assays?
PAX8 inh HTS: 46; LGR2 antag: -13; EWS-Fli inh: 55*

High-throughput results (PubChem BioAssay)
